# High-throughput results as filed in PubChem.
# CCHF vOTU inh = CCHFV vOTU protease inhibition. Pep-AMC fluorescence. inhibition, % at 11.5 µM. 370,000 tested, 0.55% active. AID 651958; in the data active means inhibition above about 30%; further: 0% = vehicle wells with enzyme and 100% = no enzyme wells
# RecA intein inh = Mtb RecA intein splicing inhibition | AID 2221 | P9WHJ3 | cell-free RecA intein splicing, fluorescence | 290,000 tested, 0.75% active | inhibition, % (no concentration beside the values); in the data active means inhibition above about 30%;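 further: 0% = vehicle wells and 100% = reference inhibitor control wells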
# 3CLpro inhibitor = SARS-CoV 3CLpro protease inhibition; P0C6X7; recombinant SARS-CoV 3CLpro, quenched FRET peptide cleavage; inhibition, % at 6 µM; 290,000 tested, 0.14% active; in the data active means inhibition above about 12%
# DUSP3 inh = blocks human VHR1 dual specificity phosphatase; 290,000 tested, 0.52% active; inhibition, % at 13.3 µM; recombinant VHR phosphatase, pNPP absorbance; AID 1654; P51452; in the data active means inhibition above about 50%
# Target sequence (P51452 whole entry, looked up): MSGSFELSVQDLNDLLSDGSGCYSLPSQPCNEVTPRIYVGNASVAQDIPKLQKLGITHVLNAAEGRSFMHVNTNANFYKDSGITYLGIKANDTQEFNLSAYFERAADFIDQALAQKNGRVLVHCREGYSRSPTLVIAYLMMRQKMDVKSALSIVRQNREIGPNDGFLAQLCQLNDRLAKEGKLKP
# * marks the source's active call; other numbers are inactive results; / = no result given. Rows were chosen to be rich in hits. Some 1.5% of all compounds tested hit in one or more screens of this group.
SMILES,CCHF vOTU inh,RecA intein inh,3CLpro inhibitor,DUSP3 inh
Cc1ccc(-n2[nH]c(C)c(/C=N/NC(=O)c3ccc([N+](=O)[O-])cc3)c2=O)c(C)c1,7,32*,4,11
COc1cccc(CNS(=O)(=O)c2c(C(=O)N3CCCCC3)c(C)n(C)c2C)c1,10,-1,1,54*
O=C(C1CCN(c2ncnc3c2nc2n3CCCCC2)CC1)N1CCCCC1,3,1,-4,52*
CCOc1ccc(NS(=O)(=O)c2cccc(C(=O)N(C)Cc3ccco3)c2)cc1,10,/,/,/
Clc1ccc(/C=N/Nc2nn[nH]n2)cc1,-1,3,1,54*
C=CCN1[C@H](C#N)[C@@H](c2ccccc2)[C@H]1CO,-5,/,/,/
CCOC(=O)C1=CN(Cc2ccco2)S(=O)(=O)NC1CC (stereo not given),-2,/,/,/
Cc1ccc(NC(=O)C2SC(=Nc3ccccc3)C(C(=O)Nc3ccc(Cl)cc3)=C2N)cc1 (stereo not given),/,/,1,19
CCOc1cc(CNCc2cc(OC)cc(OC)c2)ccc1OC,-16,2,1,51*
COc1ccc(CNC(=O)c2sc(=O)n(Cc3cc(Cl)ccc3OC)c2C)cc1,3,/,/,/
CN(C1CCCCC1)C(CNS(=O)(=O)c1ccccc1)c1ccccc1 (stereo not given),-6,-1,0,53*
CC(C)(CN1CCCN(CC(C)(C)C(=O)O)C1=O)C(=O)O,-8,/,/,/
CC1=C(C#N)c2nc(N)c(C#N)c(C)c2/C1=C\c1ccc(C)cc1,/,33*,-3,6
CC(Oc1ccc(F)cc1)C(=O)Nc1ccccc1C(=O)N1CCCCC1 (stereo not given),-3,/,/,/
Cc1c(N/C(=N/S(=O)(=O)c2ccc(Cl)cc2)c2ccccc2)c(=O)n(-c2ccccc2)n1C,0,2,-1,2
CCCNC(=S)NNC(=O)c1cc(-c2cccnc2)nc2ccccc12,10,4,3,13
CC(C)C(=O)c1cc2c(cc1NC(=O)c1cccs1)OCCO2,-7,-5,3,53*
COc1ccc(S(=O)(=O)N2CCc3ccccc3C2)cc1,-7,1,-1,51*
C/C(=N\NC(=O)c1cc2ccccc2cc1O)c1ccccn1,28,-2,2,7
CCOC(=O)N1CCC2(CC1)C(C#N)=C(N)Oc1c2c(C)nn1-c1cccc(Cl)c1,-6,63*,-1,17
O=C1c2ccccc2-c2c1nc1c([n+]2[O-])CCCC1,10,37*,-5,15
CC1=C(C(=O)N2CCOCC2)CC(CC(=O)NCCN2CCOCC2)C(=O)N1Cc1ccc(F)cc1 (stereo not given),5,/,/,/
COc1ccc(S(=O)(=O)c2cnc3ccccc3n2)cc1,14,35*,5,12
CCn1c(COc2ccc(C)cc2)nnc1SCC(=O)C(C)(C)C,12,-2,3,25
Cc1ccc2c(c1)-c1ncc(C(=O)c3cc(Br)ccc3O)cc1CO2,1,5,2,56*
SMILES,CCHF vOTU inh,RecA intein inh,3CLpro inhibitor,DUSP3 inh
Cc1nn(-c2ccccc2)c(Cl)c1C1C(C#N)=C(N)Oc2n[nH]c(C)c21 (stereo not given),1,62*,-1,-4
Cc1ccc(OCc2n[nH]c(=S)n2-c2ccc(Br)cc2)cc1,8,4,-2,58*
CCCOc1ccc(C(=O)Nc2ccc(S(=O)(=O)Nc3cc(C)nc(C)n3)cc2)cc1,-14,1,0,52*
Cc1[nH]c2ccccc2c1/C=N/NC(=O)c1ccccc1,8,2,-3,-13
CC1(C)CC(=O)C(C(O)c2cccc([N+](=O)[O-])c2)C(C)(C)N1 (stereo not given),-18,3,-1,51*
CC1CCCN(C(=O)c2cc(S(=O)(=O)N3CCCCC3)c[nH]2)C1 (stereo not given),1,1,1,10
Cc1ccc(S(=O)(=O)N2C(c3ccc(Cl)c(Cl)c3)CC=C(C(=O)O)C2c2cccc(Cl)c2)cc1 (stereo not given),-7,/,/,/
Cc1ccc(C(C)C)c2c1C(c1ccc3c(c1)OCO3)CC(=O)O2 (stereo not given),10,/,/,/
Cc1ccc(-n2nc(C)c3c2OC(N)=C(C#N)C3c2ccccc2F)cc1 (stereo not given),13,43*,-8,-5
Nc1ccc2c(c1)C(=O)c1cc([N+](=O)[O-])ccc1-2,2,/,/,/
CCOC(=O)C1=CCN(S(=O)(=O)c2ccc(C)cc2)C1c1ccc(Cl)cc1 (stereo not given),4,/,/,/
OCCC1CN(CCCc2ccccc2)CCN1Cc1ccc(F)cc1 (stereo not given),2,1,4,56*
CCOC(=O)c1c(C)oc2c1c(C=NCCO)c(O)c1ccccc12,16,46*,9,25
O=C(N/N=C/c1cccs1)c1cccc(S(=O)(=O)Nc2ccc(Cl)cc2)c1,-1,0,-2,8
COc1ccc(C(=O)CSc2cc(C)[nH]c(=O)n2)cc1,17,5,-1,50*
CCCCNS(=O)(=O)c1ccc2nc(SCC(=O)c3ccc(C#N)cc3)[nH]c2c1,15,8,2,57*
CC1CCCCC1C(=O)N1CCC(Oc2cccnc2)CC1 (stereo not given),-1,/,/,/
Cc1ccc[n+](CC(=O)Nc2cc(C(F)(F)F)ccc2Cl)c1,-7,-1,-4,24
CCn1nc(C)c(C2C(C#N)=C(N)Oc3n[nH]c(C)c32)c1C (stereo not given),2,42*,0,-2
COc1ccc(-c2cc(C(F)(F)F)c3c(N)c(C(=O)NCCSC)sc3n2)cc1,14,-35,1,54*
Cc1nn(-c2ccccc2)c(Cl)c1C1C(C#N)=C(N)Oc2c1c(C)nn2-c1ccccc1 (stereo not given),17,12,3,28
COc1cccc(/C(O)=C2/C(=O)C(=O)N(CCN3CCOCC3)C2c2cccs2)c1 (stereo not given),17,0,-5,53*
O=C(NC(=S)Nc1ccccc1N1CCCC1)c1ccccc1[N+](=O)[O-],-1,4,3,27
CC(C)(C)NC(=S)Nc1ccc(Nc2ccccc2)cc1,-1,2,1,53*
Cc1nc2c(OCCC3CCCCC3)cccn2c1N(C)C(=O)CCC1CCCC1,17,/,/,/
SMILES,CCHF vOTU inh,RecA intein inh,3CLpro inhibitor,DUSP3 inh
CCS(=O)(=O)N1Cc2ccccc2CC1C(=O)N1CCN(c2ccccc2)CC1 (stereo not given),11,1,3,52*
Cc1cc(F)ccc1C(O)c1ncc(-c2ccccc2C(F)(F)F)[nH]1 (stereo not given),9,/,/,/
O=[N+]([O-])c1cc(/C=N/Nc2nc3ccccc3[nH]2)c(O)cc1O,14,40*,0,0
CN(C)CCNS(=O)(=O)c1ccc(N2CCN(c3ccc(F)cc3)CC2)c([N+](=O)[O-])c1,-13,2,6,15
CCC(C)NS(=O)(=O)c1ccc2[nH]c(=O)oc2c1 (stereo not given),2,/,/,/
Cc1ccc(CNC(=O)CN2C(=O)NC(C)(c3ccccc3Cl)C2=O)cc1 (stereo not given),-1,-2,2,53*
NC1(CO)COC(c2ccccc2)OC1 (stereo not given),3,/,/,/
C[n+]1cn(Cc2ccc(C#N)cc2)c2ccccc21,0,0,-3,53*
Clc1ccc(C2=C3CCCCn4c(-c5ccccc5)c[n+](c43)C2)cc1,-40,33*,3,21
Cc1ccc(CCNc2ccc3ccccc3c2)cn1,-2,38*,0,/
